KB-3-1 cytotox – kills parental KB-3-1 adenocarcinoma cells; KB-3-1 viability, CellTiter-Glo ATP luminescence, 72 h; Potency, µM (doses to about 46.1 µM), hits mostly cytotoxic; 1.4% of 400,000 active; AID 1347075; further: nearly all actives have a fitted effect of over 60% in size
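Cytotoxicity in the drug-sensitive parental line KB-3-1 was scored as loss of CellTiter-Glo luminescence following 72 h incubation with compound. Values come from curve fitting of normalized concentration-response data.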
KB-V1 cytotox – kills drug-selected multidrug resistant KB-V1 cells | KB-V1 MDR cells viability, CellTiter-Glo, 72 h | Potency, µM (titrated, usually from 46.1 µM), usual class: cytotoxic | 3.4% of 400,000 active | AID 1347076; further: nearly all actives have a fitted effect of over 60% in size
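qHTS viability screen in drug-selected KB-V1 MDR cells: 72 h compound treatment at 37 degrees C, ATP luminescence end point.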
MCF10A rerep – induces DNA re-replication in MCF 10a normal breast cells | MCF 10A DNA re-replication, Hoechst nuclear intensity, 48 h | Potency, µM (titrated, usually from 46.1 µM), actives largely listed as activators | 2.9% of 350,000 active | AID 624296; further: nearly all actives have a fitted effect of over 50% in size
KCNH2 3.1 block – blocks the human KCNH2 3.1 channel isoform; U2OS KCNH2 3.1, thallium flux FluxOr; active compounds read low; activity change, % (tested at about 1.8 µM); 0.95% of 340,000 active; AID 720553;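 active means maximum activity change below -70%; inconclusive means maximum activity change from -70% to -50%; inactive means maximum activity change above -50%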;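 further: thallium influx rate constant from kinetic fluorescence after stimulation buffer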
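Steps: virus added to U2OS suspension (4 h, RT, dark); medium with 10% FBS added, cells plated, 37 C overnight; FluxOr/Red40 loading buffer 45 min RT; stimulation buffer, 2 min kinetic read; rate constant normalized.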
SW480 rereplic – inducers of DNA re-replication in SW480 colon cancer cells; SW480 DNA re-replication, Hoechst DNA content imaging, 48 h; Potency, µM (doses to about 46.1 µM), usual class: activators; 1.8% of 340,000 active; AID 624297; further: nearly all actives have a fitted effect of over 55% in size
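Cells (250 per well) received 23 nL compound or DMSO by pin tool and were kept 48 hr at 37 C, 5% CO2. Nuclei were then stained with Hoechst for 40 min and scanned for DNA content.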
hERG WT inh – KCNH2 (human, wildtype) channel inhibition; activity change, % at 1.84 µM; 0.37% of 340,000 active; U2OS, BacMam KCNH2, thallium flux FluxOr; active compounds read low; AID 720551; Q12809;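 active means maximum activity change below -70%; inconclusive means maximum activity change between -70% and -50%; inactive means maximum activity change above -50%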
Target sequence (Q12809 whole entry, looked up): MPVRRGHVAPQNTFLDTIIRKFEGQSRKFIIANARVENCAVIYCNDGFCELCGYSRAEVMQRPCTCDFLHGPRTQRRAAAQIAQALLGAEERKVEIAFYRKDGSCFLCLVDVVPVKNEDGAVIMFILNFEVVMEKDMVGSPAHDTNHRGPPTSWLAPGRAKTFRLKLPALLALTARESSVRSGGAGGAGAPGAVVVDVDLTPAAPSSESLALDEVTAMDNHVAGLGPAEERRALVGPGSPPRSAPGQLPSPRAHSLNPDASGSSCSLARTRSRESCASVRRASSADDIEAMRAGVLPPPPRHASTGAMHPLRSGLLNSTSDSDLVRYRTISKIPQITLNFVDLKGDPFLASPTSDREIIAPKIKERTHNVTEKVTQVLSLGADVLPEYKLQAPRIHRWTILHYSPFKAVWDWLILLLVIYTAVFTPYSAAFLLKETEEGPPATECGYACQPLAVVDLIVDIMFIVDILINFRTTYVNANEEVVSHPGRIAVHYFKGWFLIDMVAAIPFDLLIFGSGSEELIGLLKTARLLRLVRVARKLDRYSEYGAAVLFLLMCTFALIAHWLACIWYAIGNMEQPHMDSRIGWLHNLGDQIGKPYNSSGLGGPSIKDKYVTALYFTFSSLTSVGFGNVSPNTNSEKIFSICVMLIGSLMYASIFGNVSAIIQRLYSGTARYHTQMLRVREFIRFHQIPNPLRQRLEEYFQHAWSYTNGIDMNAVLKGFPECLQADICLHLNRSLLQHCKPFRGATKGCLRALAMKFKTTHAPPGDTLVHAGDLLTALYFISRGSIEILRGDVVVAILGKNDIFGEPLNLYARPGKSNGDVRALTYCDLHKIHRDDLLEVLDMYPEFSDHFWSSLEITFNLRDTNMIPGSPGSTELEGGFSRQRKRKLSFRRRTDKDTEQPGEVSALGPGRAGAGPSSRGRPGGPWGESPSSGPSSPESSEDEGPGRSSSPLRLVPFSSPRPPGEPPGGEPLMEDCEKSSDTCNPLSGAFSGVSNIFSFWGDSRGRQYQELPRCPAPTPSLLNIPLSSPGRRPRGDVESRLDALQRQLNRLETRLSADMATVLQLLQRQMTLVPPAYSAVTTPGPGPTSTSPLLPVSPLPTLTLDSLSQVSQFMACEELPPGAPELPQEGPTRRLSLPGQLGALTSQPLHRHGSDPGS
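U2OS cells were transduced with wild-type KCNH2 virus (2.03 x 10^8 / mL) for 4 h at room temperature, then cultured overnight at 37 C. Thallium flux was read with FluxOr dye. Rate constants were normalized to DMSO controls.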
Of the large screens only hits and unclear results are named; the others gave an inactive call; ! = repeats disagree. In the library only some 7.6% were active in any assay of this set; here they are far more common. Unless noted, the call rests on the fitted dose curve; in most records, active means well fitted curve in the direction sought with a large enough effect; inconclusive means small, poorly fitted or top-dose-only effect, or another doubt; inactive means no such curve, though single readings can be large; an effect the other way counts as inactive or inconclusive.

CCN(CC)S(=O)(=O)c1cc(NC(=O)C(C)N(C)CC(=O)Nc2c(C)cccc2C)ccc1C (centres undefined)	KB-3-1 cytotox inconclusive, KB-V1 cytotox 5.2µM
O=C(CCN1CCN(c2ccccc2F)CC1)Nc1ccccc1F	none
COc1cccc(CNC(=O)CCc2nc3cc(S(=O)(=O)N4CCOCC4)ccc3n2C)c1	none
CC(C)C[C@@H](COc1ccccc1)N1CCN(CCc2ccccc2)CCC1=O	KB-3-1 cytotox inconclusive, KB-V1 cytotox inconclusive, KCNH2 3.1 block -96
Cc1cccc(C)c1NC(=O)CSc1nnc(Cn2nnc(-c3ccccc3)n2)n1-c1ccccc1	KB-V1 cytotox 8.2µM
CC1CCC(NC(=O)C2CCN(c3nc4ccccc4s3)CC2)CC1 (centres undefined)	KB-3-1 cytotox inconclusive, KB-V1 cytotox 7.31µM
O=C(CN1C(=O)NC2(CCCCC2)C1=O)Oc1ccc2ccc(=O)oc2c1	MCF10A rerep inconclusive, SW480 rereplic 10µM
O=C1C=CC(=O)N1CCCCCCN1C(=O)C=CC1=O	KB-3-1 cytotox inconclusive, KB-V1 cytotox 18µM, MCF10A rerep 3.7µM, SW480 rereplic 12µM
Cc1ccc(/C=C2/Sc3ccccc3N(CC(=O)NCC3CCCO3)C2=O)cc1 (centres undefined)	KB-3-1 cytotox inconclusive, MCF10A rerep inconclusive
Cc1cccc(OCC(=O)Nc2ccc(S(=O)(=O)N(Cc3ccccc3)c3ccccc3)cc2)c1	none (no result: MCF10A rerep, KCNH2 3.1 block, SW480 rereplic, hERG WT inh)
Cc1ccc(S(=O)(=O)N2CCN(c3ncnc4scc(-c5ccc(F)cc5)c34)CC2)cc1	MCF10A rerep inconclusive
CCOC(=O)c1ccc(NC(=O)Nc2nncs2)cc1	KB-3-1 cytotox inconclusive, KB-V1 cytotox 0.33µM (no result: MCF10A rerep, SW480 rereplic)
O=C(Nc1ccc([N+](=O)[O-])cc1)Nc1ccc(N2CCOCC2)c2nonc12	none
CN(Cc1cn(C)c2ccccc12)C(=S)Nc1cc(F)cc(F)c1	KB-3-1 cytotox inconclusive, KB-V1 cytotox 18.4µM
CCCCCCCN1C(Nc2ccccc2)=NC[C@@H]1Cc1ccccc1	KB-3-1 cytotox inconclusive, KCNH2 3.1 block -108.9
CCOC(=O)C1CCCN(C(=S)NC(=O)c2cc(Br)ccc2Cl)C1 (centres undefined)	SW480 rereplic 16µM
COc1ccc(-c2csc(NC(=S)NC(=O)c3ccc4ccccc4c3)n2)cc1OC	KB-3-1 cytotox inconclusive, KB-V1 cytotox inconclusive, MCF10A rerep inconclusive, SW480 rereplic 15µM
O=C(NCC(=O)N1CCCCCCC1)c1cccc([N+](=O)[O-])c1	KB-V1 cytotox 21µM
Cc1ccnc2nc(C(=O)NCCc3ccc(F)cc3)nn12	none
O=C(CCN1CCN(C/C=C/c2ccccc2)CC1)Nc1ccccc1F	MCF10A rerep inconclusive, KCNH2 3.1 block -101.7
Cc1cc(C)nc(SCC(=O)Nc2ccnc3ccccc23)n1	KB-3-1 cytotox 3.7µM, KB-V1 cytotox 4.6µM
Brc1ccccc1/C=N/Nc1ccc2ccccc2n1	MCF10A rerep 16.4µM
COc1ccccc1C(=O)NCCC(=O)N(C)CC(=O)Nc1ccc(Cl)cc1	none
CNC(=O)c1ccsc1NC(=O)c1sc2ccccc2c1Cl	MCF10A rerep 29.1µM, SW480 rereplic inconclusive
O=C(CSc1nnnn1-c1ccc(Cl)c(C(=O)O)c1)NC(c1ccccc1)c1ccccc1	none
Cc1ccc(-c2nnn3c2nc(NCCc2ccc(S(N)(=O)=O)cc2)c2ccccc23)cc1	MCF10A rerep inconclusive, SW480 rereplic inconclusive
COc1ccc(C(=O)NCCc2c[nH]c3ccccc23)cc1S(=O)(=O)N1CCOCC1	none
O=[N+]([O-])c1ccc(N2CCN(S(=O)(=O)c3ccc4ccccc4c3)CC2)cc1NCC1CCCO1 (centres undefined)	none
CC(C)c1ccc(S(=O)(=O)N2CCN(C(C)C(=O)Nc3ccccc3-c3ccccc3)CC2)cc1 (centres undefined)	none
CCc1nnc(NC(=O)CSc2nnc(C3CC3)n2C)s1	none
CCOc1ccc(NC(=O)CSc2ncc(S(=O)(=O)c3ccc(F)c(C)c3)c(=O)[nH]2)cc1	none (no result: MCF10A rerep, KCNH2 3.1 block, SW480 rereplic, hERG WT inh)
O=C(Nc1ccc2nc3n(c(=O)c2c1)CCCC3)c1cccc([N+](=O)[O-])c1	KB-V1 cytotox inconclusive
O=C(Cc1ccccc1F)Nc1nc(-c2ccc(F)c(F)c2)cs1	KB-3-1 cytotox inconclusive, KB-V1 cytotox inconclusive, MCF10A rerep 16µM, SW480 rereplic inconclusive
Cn1c(C(C)(O)C(O)c2ccccc2)nc2ccccc21 (centres undefined)	none (no result: KB-3-1 cytotox, KB-V1 cytotox, KCNH2 3.1 block, hERG WT inh)
COc1ccc(-c2nnc(SC)nc2-c2ccc(OC)c([N+](=O)[O-])c2)cc1[N+](=O)[O-]	KB-3-1 cytotox inconclusive, MCF10A rerep inconclusive
CCN(CC)P(=O)(Nc1ccc(C)cc1Br)c1ccc(N(C)C)cc1NC(=O)c1ccco1 (centres undefined)	KB-3-1 cytotox inconclusive, KB-V1 cytotox 18µM, MCF10A rerep inconclusive, SW480 rereplic inconclusive
COc1ccc(S(=O)(=O)NCC2CCCN(Cc3cccnc3)C2)cc1 (centres undefined)	MCF10A rerep 1µM
CCOc1ccc(NC(=O)CN(C)C(=O)Cc2ccc3c(c2)OCCO3)cc1OCC	none (no result: MCF10A rerep, SW480 rereplic)
CC1(C)CC(=O)C2=C(C1)N(c1ccc(F)cc1)C(N)=C(C#N)C2c1cccs1 (centres undefined)	KB-V1 cytotox inconclusive, MCF10A rerep 18µM, SW480 rereplic inconclusive
O=C(Nc1nc2c(s1)CCCC2)c1cc(-c2ccccc2)nc2ccccc12	KB-V1 cytotox 13µM (no result: SW480 rereplic)
Cc1ccc(C(C)(C)C)cc1S(=O)(=O)N1CC(=O)Nc2ccccc21	KB-V1 cytotox inconclusive
COc1ccc(CNC(=O)C(c2ccncc2)N(C(=O)Cc2cccs2)c2ccccc2)cc1 (centres undefined)	KB-3-1 cytotox inconclusive
COc1cccc(NC(=O)CN2C(=O)C(=O)N(C3CCCC3)C2=O)c1	none
C=CS(=O)(=O)N(Cc1ccccc1Br)[C@H](CO)CC(C)C	KB-3-1 cytotox 23µM!, KB-V1 cytotox inconclusive, SW480 rereplic inconclusive
Cc1ccc(-c2nnc(SCC(=O)N/N=C/c3c(C)nn(-c4ccccc4)c3C)n2-c2ccc(C)cc2)cc1	KB-3-1 cytotox inconclusive, KB-V1 cytotox 20.6µM
Fc1cccc2sc(Nc3nnc(-c4ccco4)o3)nc12	KB-3-1 cytotox inconclusive, KB-V1 cytotox 9.2µM, MCF10A rerep 7.3µM, SW480 rereplic inconclusive, hERG WT inh inconclusive
CCOC(=O)c1ccc(NC(=O)c2ccc(C)c(S(=O)(=O)N3CCOCC3)c2)cc1	KB-3-1 cytotox inconclusive, KB-V1 cytotox inconclusive, MCF10A rerep inconclusive
CCn1cc(C(=O)OCC(=O)c2cc(C)n(-c3ccccc3)c2C)c(=O)c2ccc(C)nc21	none
CCCCNC(=O)C1CCN(c2nc(OC)nc(OC)n2)CC1	KB-V1 cytotox 20.6µM
Clc1cccc(NCc2ccccc2)n1	none
COc1ccc(C(=O)Nc2nc3ccccc3[nH]2)cc1OC	none

Compound activity: PubChem BioAssay, National Center for Advancing Translational Sciences (NCATS)
